D1 antag – human D1 dopamine receptor antagonism | P21728 | activity change, negative = inhibition, % at 10 µM | AID 504652 | HEK293 TREx D1 cells, calcium flux, dopamine EC80; active compounds read low | 360,000 tested, 3.2% active; in the data active = activity change below about -30%; also: % is scaled to controls: 0 for no effect and ±100 for the full control effect
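Calcium flux readout: force-coupled, inducible Hek293 Trex D1 line, cells induced overnight at 30 C with tetracycline, dye-loaded 30–90 min at RT. Antagonism scored against EC80 dopamine challenge given 180 s after compound.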
TRHR agonist-1 – activates the human TRH receptor; P34981; TRHR cells, calcium flux fluo-8, FDSS agonist mode; activation, % at 2 µM; 360,000 tested, 0.18% active; AID 493084; also: 0% is about no effect
Target sequence (P34981 whole entry, looked up): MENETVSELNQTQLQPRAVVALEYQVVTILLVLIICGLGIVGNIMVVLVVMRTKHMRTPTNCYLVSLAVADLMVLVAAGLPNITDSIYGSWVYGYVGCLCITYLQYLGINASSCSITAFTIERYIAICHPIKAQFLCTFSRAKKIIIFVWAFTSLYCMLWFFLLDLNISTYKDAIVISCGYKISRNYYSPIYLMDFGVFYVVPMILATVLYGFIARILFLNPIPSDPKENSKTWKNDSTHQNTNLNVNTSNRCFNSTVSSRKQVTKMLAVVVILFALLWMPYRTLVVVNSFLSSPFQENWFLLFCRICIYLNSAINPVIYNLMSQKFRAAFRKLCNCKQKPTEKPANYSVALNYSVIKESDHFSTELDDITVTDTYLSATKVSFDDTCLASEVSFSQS
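TRHR-expressing cells, plated overnight in medium with 10% serum, were loaded with fluo-8 calcium dye at room temperature. After a 10 s baseline, library compound was pin-added and calcium release was recorded kinetically (ex 480/em 530) as agonist response.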
D1 ag – activates the human D1 dopamine receptor; activation, % at 2 µM; HEK293 T-REx D1 cells, calcium flux, agonist mode; 360,000 tested, 1% active; AID 504660; P21728; also: 0% is about no effect
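Tetracycline-induced HEK293 TREx D1 cells, force-coupled to calcium signalling, were dye-loaded with a no-wash calcium kit. Compound was pin-added after a 10 s baseline. Fluorescence was read kinetically at 1 cycle/s for 180 s, with calcium rises flagged as agonism.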
D1 PAM – enhances dopamine response at the human D1 receptor; P21728; HEK293 TREx D1 cells, calcium flux, dopamine EC20 potentiation; potentiation, % at 10 µM; 360,000 tested, 0.036% active; AID 504651; in the data active = potentiation above about 30%; also: 0% is about no effect
TRHR enhancer-1 – allosterically enhances the human TRH receptor. TRHR cells, fluo-8 calcium fluorescence, EC20 TRH enhancement. P34981. AID 493056. 360,000 tested, 0.66% active. enhancement, % at 2 µM; in the data active = enhancement above about 30%; also: 0% is about no effect
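Enhancer read-out: after compound pinning and an initial kinetic agonist-mode read, an EC20 of TRH (10 nM final) was injected and fluo-8 calcium signal (Ex 480/Em 530) followed at 1 s/cycle for 100 cycles in TRHR-expressing cells.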
TRHR enhancer-2 – human TRH receptor allosteric enhancement confirmation; shares compounds with TRHR enhancer-1; TRH receptor cell assay, enhancer confirmation qHTS; activity change, negative = inhibition, % at 46.1 µM; 970 tested, under 10 active; active = well fitted curve in the direction sought with a large enough effect; inconclusive = small, poorly fitted or top-dose-only effect, or another doubt; inactive = no such curve, though single readings can be large; an effect the other way counts as inactive or inconclusive;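 also: compound effect scored on response to added TRH at EC20 of 10 nM; 0% is about no effect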
TRHR agonist-2 – confirmation of human TRH receptor agonists. shares compounds with TRHR enhancer-1. TRHR-expressing cells, agonist activation read-out. Potency, µM (series often up to 46.1 µM), for inactives: at the top dose activation, usual class: activators. 970 tested, 8% active; active = well fitted curve in the direction sought with a large enough effect; inconclusive = small, poorly fitted or top-dose-only effect, or another doubt; inactive = no such curve, though single readings can be large; an effect the other way counts as inactive or inconclusive; also: potency is read from the fitted curve at half-maximal effect; 0% is about no effect; nearly all actives have a fitted effect of over 75% in size
* marks the source's active call; other numbers are inactive results. Shown are actives, neighbours in structure and some others; about 4.7% of the full set was active somewhere. Rule as the data show it, unless noted: active = activation above about 30%; inactive = the rest.

Results for Cc1ccc(-n2cc(C(=O)Oc3ccc(F)cc3)c3ccccc3c2=O)cc1 ?
D1 antag: -2; TRHR agonist-1: 1; D1 ag: 2; D1 PAM: -3; TRHR enhancer-1: -4

Results for O=C(C1=C(O)C(=O)N(c2nccs2)C1c1ccccc1)c1cc2ccccc2o1 (stereo not drawn) ?
D1 antag: -14; TRHR agonist-1: 57*; D1 ag: 107*; D1 PAM: 0; TRHR enhancer-1: 2; TRHR enhancer-2: inconclusive; TRHR agonist-2: 4.6µM*

Results for COc1ccc(/C=N/OCC(=O)OCC(=O)N(C)c2ccccc2)cc1 ?
D1 antag: 0; TRHR agonist-1: 0; D1 ag: 7; D1 PAM: -6; TRHR enhancer-1: 2

How did O=C1C=CC(=O)N1Nc1ccc(Br)cc1 do in these assays?
D1 antag: 5; TRHR agonist-1: 1; D1 ag: 9; D1 PAM: -5; TRHR enhancer-1: 33*

Results for COc1ccc(OC)c(/C=C/c2nc3ccccc3[nH]c2=O)c1 ?
D1 antag: -2; TRHR agonist-1: 26; D1 ag: 62*; D1 PAM: -1; TRHR enhancer-1: -4; TRHR enhancer-2: 5; TRHR agonist-2: 18µM*

What do the screens show for `CC(Oc1ccc2c(c1)c1ccnc3c4ccccc4c(=O)n2c13)C(=O)NCCN1CCOCC1` (stereo not drawn)?
D1 antag: -9; TRHR agonist-1: 0; D1 ag: 0; D1 PAM: 1; TRHR enhancer-1: 2

What do the screens show for `Cn1c(=O)cc(Nc2ccccc2)[nH]c1=O`?
D1 antag: 13; TRHR agonist-1: 1; D1 ag: 3; D1 PAM: -3; TRHR enhancer-1: 24

What do the screens show for `CCOc1ccc(NC(=O)Cn2nc(CC)n3c(cc4sccc43)c2=O)cc1`?
D1 antag: -1; TRHR agonist-1: 0; D1 ag: 1; D1 PAM: -3; TRHR enhancer-1: 7

Results for Cc1cc(NC(=O)CCN2C(=O)c3ccccc3C2=O)no1 ?
D1 antag: 1; TRHR agonist-1: -1; D1 ag: 2; D1 PAM: -3; TRHR enhancer-1: 56*; TRHR enhancer-2: 0; TRHR agonist-2: -1%

What do the screens show for `CCSC1=NCCN1S(=O)(=O)c1ccc(NC(C)=O)cc1`?
D1 antag: -8; TRHR agonist-1: 1; D1 ag: -2; D1 PAM: -3; TRHR enhancer-1: -4

What do the screens show for `C=Cc1ccc(CSc2nc(-c3ccccc3Cl)nc3c2Cc2c(CO)cnc(C)c2O3)cc1`?
D1 antag: 4; TRHR agonist-1: 0; D1 ag: 3; D1 PAM: 0; TRHR enhancer-1: 4

How did COc1ccc(NC(=S)NC(=O)/C=C/c2ccccc2)cc1 do in these assays?
D1 antag: 6; TRHR agonist-1: 0; D1 ag: 1; D1 PAM: 9; TRHR enhancer-1: -3

Results for CC(Sc1nc2ccccc2c(=O)n1CC1CCCO1)C(=O)N(C)c1ccccc1 (stereo not drawn) ?
D1 antag: 3; TRHR agonist-1: -1; D1 ag: 0; D1 PAM: -3; TRHR enhancer-1: -5

What do the screens show for `Cc1ccc(CCNc2ncnc3onc(-c4ccc(Cl)cc4)c23)cc1`?
D1 antag: -11; TRHR agonist-1: 0; D1 ag: 3; D1 PAM: 1; TRHR enhancer-1: 2

Results for O=C(Nc1ccc(F)cc1)Nc1cc(OCC(F)(F)F)cc(OCC(F)(F)F)c1 ?
D1 antag: 4; TRHR agonist-1: 2; D1 ag: 10; D1 PAM: -14; TRHR enhancer-1: -8

How did Cc1cccc(OCCNS(=O)(=O)c2ccc(Cl)cc2)c1 do in these assays?
D1 antag: -8; TRHR agonist-1: 1; D1 ag: 4; D1 PAM: 7; TRHR enhancer-1: 51*; TRHR enhancer-2: 4; TRHR agonist-2: 1%

Results for O=C(/C=C/c1cccc([N+](=O)[O-])c1)c1cccs1 ?
D1 antag: 7; TRHR agonist-1: 0; D1 ag: 0; D1 PAM: -8; TRHR enhancer-1: 0

What do the screens show for `Cc1ccc(NCC(=O)Nc2ccc(Br)cc2)cc1C`?
D1 antag: -48*; TRHR agonist-1: 0; D1 ag: 5; D1 PAM: -7; TRHR enhancer-1: 70*; TRHR enhancer-2: 4; TRHR agonist-2: 0%

How did CCOc1ccc(NC(=O)CCNS(=O)(=O)c2ccc3c(c2)CC(C)N3C(C)=O)cc1 (stereo not drawn) do in these assays?
D1 antag: 4; TRHR agonist-1: 1; D1 ag: 2; D1 PAM: -4; TRHR enhancer-1: 3

What do the screens show for `CN(C)S(=O)(=O)c1ccc(C(=O)NCC(=O)N/N=C/c2ccccc2)cc1`?
D1 antag: 14; TRHR agonist-1: 1; D1 ag: -1; D1 PAM: -1; TRHR enhancer-1: 82*; TRHR enhancer-2: -3; TRHR agonist-2: -1%

What do the screens show for `CCOC(=O)c1cccc(Nc2c3c(nc4ccccc24)CCC3)c1`?
D1 antag: -17; TRHR agonist-1: 0; D1 ag: 0; D1 PAM: 0; TRHR enhancer-1: 2

Results for CC(=O)N[C@@H](Cc1c[nH]c2ccccc12)C(=O)NC1CCCc2ccccc21 (stereo partly drawn) ?
D1 antag: -9; TRHR agonist-1: -1; D1 ag: 1; D1 PAM: -5; TRHR enhancer-1: 17

Results for CN1CCS/C1=C/C=C1\SC(=S)N(CC(=O)O)C1=O ?
D1 antag: 9; TRHR agonist-1: 27; D1 ag: 42*; D1 PAM: -4; TRHR enhancer-1: -3; TRHR enhancer-2: 4; TRHR agonist-2: 21µM*

How did O=C1c2ccccc2-c2onc3ccc(N4CCCC4)c1c23 do in these assays?
D1 antag: -21; TRHR agonist-1: 54*; D1 ag: 167*; D1 PAM: 8; TRHR enhancer-1: -13; TRHR enhancer-2: 5; TRHR agonist-2: inconclusive

Results for COc1ccccc1CNc1ccc(-c2nc(-c3cccnc3)no2)cc1[N+](=O)[O-] ?
D1 antag: 4; TRHR agonist-1: 2; D1 ag: 3; D1 PAM: 0; TRHR enhancer-1: -2

Bioassay records: PubChem, National Center for Advancing Translational Sciences (NCATS)
